Measured values published in PubChem BioAssay AID651813 (National Center for Advancing Translational Sciences (NCATS), 2012).
The campaign covered roughly 2,100 compounds. About 1,100 (52%) were called active. Roughly 27% stayed inconclusive and do not appear here. The set was probably picked from earlier hits. The list shows a part of the results. Unmarked numbers belong to inactive results. Calls come from the whole dose curve; as a rule, active = well fitted inhibition curve with a large enough effect; inconclusive = small, poorly fitted or top-dose-only effect; inactive = no such curve, though single readings can be large or run the other way.

molecular target: DNA dC->dU-editing enzyme APOBEC-3G (Homo sapiens) (UniProt Q9HC16); experiment: qHTS for inhibitors of Vif-A3G interactions: Cherry picks counterscreen; details: HeLa A3G-eYFP + Vif (tagged APOBEC3G with the HIV-1 protein that degrades it), eYFP fluorescence, 24 h;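 note: hits raise yellow fluorescence by blocking Vif-driven A3G-eYFP degradation; nearly all actives have a fitted effect of over 70% in size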;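 for max response: max response given as percent of control signal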
Sequence (Q9HC16 whole entry, looked up): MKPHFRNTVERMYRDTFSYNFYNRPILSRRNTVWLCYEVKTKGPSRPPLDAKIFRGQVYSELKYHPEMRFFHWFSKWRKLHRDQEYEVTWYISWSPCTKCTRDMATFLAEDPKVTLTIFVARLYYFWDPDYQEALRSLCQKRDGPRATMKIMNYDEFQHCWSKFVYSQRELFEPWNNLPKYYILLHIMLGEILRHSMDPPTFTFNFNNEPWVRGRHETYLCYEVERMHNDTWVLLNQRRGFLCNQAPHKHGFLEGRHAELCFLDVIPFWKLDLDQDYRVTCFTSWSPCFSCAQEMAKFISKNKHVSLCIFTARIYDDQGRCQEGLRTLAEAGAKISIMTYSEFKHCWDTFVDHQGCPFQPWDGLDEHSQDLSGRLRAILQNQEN
Description: The recent discovery and characterization of host restriction factors, which provide a potent defense to invading retroviruses, has provided new targets for antiviral drug development. APOBEC3G (A3G) and APOBEC3F (A3F) are potent cytidine deaminases that block HIV-1 replication; HIV-1 expresses the Vif protein, which counteracts A3G and A3F by binding to them and inducing their proteasomal degradation. The Vif-A3G and Vif-A3F interactions provide two potential targets for development of small molecules which can interfere with the ability of Vif to degrade A3G or A3F. […] To identify inhibitors that can interfere with Vif mediated degradation of A3G and A3F, we have developed Hela cell lines that stably express A3G or A3F tagged with eYFP at the C-terminal end (A3G-eYFP or A3F-eYFP, respectively) and Vif. In the absence of an inhibitor, Vif induces degradation of A3G-eYFP and A3F-eYFP, and the cells are not fluorescent. In the presence of an inhibitor, it is expected that Vif will be unable to degrade A3G-eYFP and/or A3F-eYFP, resulting in an increase in yellow fluorescence. In this counterscreen assay, Vif A3G was screened against the cherry picks ordered from the MLSMR. NIH Chemical Genomics Center [NCGC] NIH Molecular Libraries Probe Centers Network [MLPCN] MLPCN Grant: MH093245 Assay Submitter (PI): Vinay Pathak, National Cancer Institute
A3G-Vif cells were harvested from T225 flask and resuspended in phenol free OPTI-MEM medium with 5% FBS. Then 5 uL of 140,000 cells/mL resuspended cells was dispensed into each well of low base Aurora COC 1,536-well plates (black walled, clear bottom) using a Multidrop Combi dispenser. After overnight culture at 37 deg C with 5% CO2, a total of 23 nL of compounds at 5 selected concentrations from the NPC or positive control (2 mM stock of MG132) in DMSO was transferred to each well of the assay plate using a pintool (Kalypsys, San Diego, CA), and the plates were further incubated at 37 deg C with 5% CO2 for 24 hours. After that, the plates were measured on Acumen Explorer (TTP Lab Tech). The fluorescence was detected by 488 nm/Ex and […].
Potency is the fitted concentration of half-maximal effect.

Structure (SMILES) | Potency | max response [%]
CSc1nsc(/C=C/Nc2ccc(C)cc2)c1C#N | 15.8 µM (active) | –
C/C(CC(=O)NCc1ccc(Cl)cc1)=N\NC(=O)COc1ccc(C)cc1Br | 14 µM (active) | –
C=C(C(=O)c1ccccc1)C(NC(C)(C)C)c1ccccc1 (stereo not given) | 14 µM (active) | –
CCOCCCNC(=O)/C(C#N)=C/c1ccc([N+](=O)[O-])o1 | 23.1 µM (active) | –
COc1ccc(/C=N/NC(=O)c2[nH]nc3c2CCc2ccccc2-3)cc1OC | 3.96 µM (active) | –
CSc1ccccc1NC(=O)COC(=O)/C=C/c1ccco1 | – | -23.9
CCOc1ccc(NC(=O)Cn2c(=O)n(Cc3ccc(C(=O)NCc4ccc(C)cc4)cc3)c(=O)c3ccccc32)cc1 | 13 µM (active) | –
COc1cc(/C=C(/C#N)c2nc3ccccc3[nH]2)ccc1OC(=O)c1ccco1 | – | 51.6
COc1cc(/C=C2/SC(=S)N(CC3CCCO3)C2=O)ccc1O (stereo not given) | 16.4 µM (active) | –
Cc1nc2c3cc(F)ccc3n(Cc3ccccc3F)c2s1 | 14 µM (active) | –
O=C(c1cc(-c2ccncc2)nc2ccccc12)N1CCN(c2ccccn2)CC1 | 9.94 µM (active) | –
Cc1cc(-c2ccccc2)nc(N/N=C/c2ccccc2F)n1 | – | -29.5
CCSc1nc2ccccc2n1C(=O)/C=C/c1ccc(OC)c(OC)c1 | 4.98 µM (active) | –
Cc1cccc(C)c1OCC(=O)N/N=C/c1ccc2c(c1)OCO2 | 6.27 µM (active) | –
O=c1c2ccccc2sc2ccc(NCCCN3CCOCC3)cc12 | 23.1 µM (active) | –
CC[n+]1cc(C)ccc1/C=C/c1ccc(N(C)C)cc1 | 17.7 µM (active) | –
COc1ccc(-n2nnnc2-c2ccccc2)cc1 | 3.14 µM (active) | –
CN1CCCc2cc(/C=C/c3ccnc4ccccc34)ccc21 | 5.8 µM (active) | –
CC(=O)C1=C(C)NC(SCC(=O)c2ccc(Cl)cc2)=C(C#N)C1c1ccco1 (stereo not given) | 16.4 µM (active) | –
C=CCNC(=S)N/N=C(\C)c1ccc(OC)cc1 | – | -1.31
COc1cccc2nccc(/C=C/c3ccc(N(C)C)cc3)c12 | 18.4 µM (active) | –
COc1cccc(C(=O)N/N=C/C(Br)=C/c2ccccc2)c1 | 2.23 µM (active) | –
Cc1oc(C)c2c(=O)ccc3c(c12)OC(N)=C(C#N)C3c1ccc(F)cc1 (stereo not given) | – | 44.8
O=[N+]([O-])c1ccc(N/N=C\c2cccn2-c2ccccc2)nc1 | 15.8 µM (active) | –

Structure (SMILES) | Potency | max response [%]
CCOC1=C2CN(S(=O)(=O)c3ccc(C)cc3)[C@H](c3cccc4ccccc34)C[C@H]2C(C#N)(C#N)C(C#N)(C#N)C1 | – | -20.1
N#C/C(=C\c1ccc(-c2ccc(C(=O)O)cc2)o1)c1nc2ccccc2[nH]1 | 4.61 µM (active) | –
O=c1c[n+]([O-])c2ccccc2n1OCc1c(F)cccc1F | 19.8 µM (active) | –
CCOc1ccccc1Nc1nnc(-c2cc3cc(OC)ccc3oc2=O)s1 | 5.17 µM (active) | –
O=[N+]([O-])c1ccccc1C=NNC(=S)NN=Cc1ccccc1[N+](=O)[O-] | 8.86 µM (active) | –
COc1ccc(C(=O)C(C)[n+]2ccc(C)c3ccccc32)cc1[N+](=O)[O-] (stereo not given) | – | 3.16
CN(C)c1ccc(/C=C/c2cc(N(C)C)nc3ccccc23)cc1 | 6.51 µM (active) | –
O=C1c2cccc3c(N4CCCCC4)ccc(c23)C(=O)N1c1ccc(O)cc1 | – | 54.2
O=C(N/N=C/c1sc(=O)n(Cc2ccc(Br)cc2)c1Cl)c1ccco1 | – | -16.3
Cc1nnc(N2C(=O)c3cccc4c([N+](=O)[O-])ccc(c34)C2=O)s1 | 20.6 µM (active) | –
O=C(Cn1ncc(Cl)c(Cl)c1=O)NC(=O)NC1CCCCC1 | 14 µM (active) | –
O=C(N/N=C/c1c(O)n(-c2ccc(Cl)cn2)c(=O)c2ccccc12)c1ccncc1 | – | -19.7
CC(C)n1cnc2c(NCc3ccccc3)cc(N[C@H](C)CO)cc21 | 15.8 µM (active) | –
COc1cc(CNCCSc2nnnn2C)ccc1OCc1c(F)cccc1Cl | – | 28.9
COc1cc(C(=O)Nc2ccc3c(c2)ncn3C)cc(OC)c1OC | 7.04 µM (active) | –
COc1ccc(C(=O)c2ccc(OC)c(OC)c2OC)cc1 | 2.23 µM (active) | –
N#C/C(=C\c1ccc(N2CCOCC2)o1)c1ccccc1 | 14 µM (active) | –
CCc1ccc(/C=N/NC(=O)c2cc(-c3ccncc3)nc3ccccc23)s1 | 3.53 µM (active) | –
O=C(NCc1ccco1)c1cccc2c1C(=O)c1ccc(N3CCC(Cc4ccccc4)CC3)cc1S2(=O)=O | 23.1 µM (active) | –
Cn1cc(/C=C/c2ccc3ccccc3n2)c2ccccc21 | 13 µM (active) | –
CC(C)(C)c1ccc(C(=O)C[n+]2cccc3cc(Cl)ccc32)cc1 | 18.4 µM (active) | –
O=S(=O)([N-]c1nc2ccccc2nc1-[n+]1ccc(-c2ccncc2)cc1)c1ccccc1 | – | 5.45
COc1cc(NC(=O)C2=C(N3CCOCC3)/C(=C\c3ccc(N(C)C)cc3)CCC2)cc(OC)c1OC | 3.53 µM (active) | –
COc1ccc(C(=O)c2cc([N+](=O)[O-])ccc2N2CCCC2)cc1 | 7.04 µM (active) | –

Structure (SMILES) | Potency | max response [%]
CCCCN1C(=O)/C(=C2/Sc3ccccc3N2C)S/C1=N\c1ncn[nH]1 | 20.6 µM (active) | –
O=[N+]([O-])c1ccc(/C=N/Nc2ccc3ccccc3c2)o1 | 4.98 µM (active) | –
Nc1c(C(=O)Nc2nccs2)sc2nc(-c3cccs3)cc(C(F)(F)F)c12 | 7.9 µM (active) | –
CCC(=O)Nc1nc2ccc(NC(=O)c3cc(OC)c(OC)c(OC)c3)cc2s1 | – | -0.685
CN1/C(=C\C=C2/SC(=S)NC2=O)C(C)(C)c2ccccc21 | 3.53 µM (active) | –
CC[n+]1c(/C=C/Nc2ccccc2)oc2ccccc21 | 9.2 µM (active) | –
O=C(NC(=S)N1CCN(C2CCCCC2)CC1)c1ccccc1 | – | -11.9
COc1cc(C2c3cc4c(cc3OC(C)(N3CCCC3)C2C)OCO4)cc(OC)c1OC (stereo not given) | 0.994 µM (active) | –
Cc1cc(NC(=O)CSc2nc3c(C)cccc3cc2C#N)no1 | 4.11 µM (active) | –
CCS(=O)(=O)N1CCc2cc(C(=O)N3CCN(c4cccc(C(F)(F)F)c4)CC3)ccc21 | – | -3.11
COc1ccc2c(c1)/C(=C/c1cc(OC)c(OC)c(OC)c1)C(=O)N2 | 3.53 µM (active) | –
CC1=CC(C)(C)NC(=S)N1c1ccc2ccccc2c1 | – | 5
CCn1c(SCC(=O)c2c[nH]c3ccccc23)nnc1-c1cccs1 | 18.4 µM (active) | –
N#C/C(=C/c1ccc(N2CCCCC2)o1)c1cccc(F)c1 | 5.17 µM (active) | –
Cc1cccc2[nH]cc(/C=C3/C=Nc4ccccc43)c12 | 18.4 µM (active) | –
O=c1[nH]c2ccccc2n2c(C(F)(F)F)nnc12 | 20.6 µM (active) | –
Cn1cccc1/C=C1\SC(=Nc2ccccc2)NC1=O | 2.5 µM (active) | –
Cc1ccc2[nH]c(C(=O)NN=C3CCCCC3)c(-c3ccccc3)c2c1 | – | 4.2
CCCN1C(=O)/C(=C\C=C2\N(CC)c3ccccc3C2(C)C)SC1=S | 2.06 µM (active) | –
NC(=O)c1c(NC(=O)c2ccccc2)sc2c1CCN(Cc1ccccc1)C2 | 15.8 µM (active) | –
COc1cc(/C=C2\C(=N)N3N=CSC3=NC2=O)cc(Br)c1OC(=O)c1ccco1 | – | 43.8
COc1cc(C(=O)Nc2ccc3ccccc3c2)cc(OC)c1OC | 1.58 µM (active) | –
C=CCOc1c(Cl)cc(C(=S)N2CCCC2)cc1OCC | 15.8 µM (active) | –
NC(=O)CSc1nc2c(sc3ccccc32)c(=O)n1CCCC(=O)NCC1CCCO1 (stereo not given) | – | -5.1

Structure (SMILES) | Potency | max response [%]
O=C(NCCN1C(=O)S/C(=C\c2ccc(OC(F)F)cc2)C1=O)c1cnccn1 | 12.5 µM (active) | –
Cc1cc(C(F)(F)F)c(C#N)c(SCC(=O)Nc2nc3ccccc3s2)n1 | 18.4 µM (active) | –
O=C(NC(=S)Nc1ccc(-c2ccccc2)cc1)c1ccccc1 | – | 2.13
CCN(CC)c1ccc(/C=N/NC(=O)c2ccco2)c(O)c1 | 7.9 µM (active) | –
CC(=O)n1c2ccccc2c2nc3ccccc3nc21 | 2.59 µM (active) | –
Cn1cc(/C=C2\SC(=S)N(NC(=O)c3cccc(Cl)c3)C2=O)c2ccccc21 | 8.2 µM (active) | –
CCOC(=O)Cn1c(=O)c(-c2cc(Br)ccc2N)nc2ccccc21 | 8.2 µM (active) | –
COC(=O)c1ccccc1NC(=O)C1CC(=O)N(c2ccc(OC)cc2)C1 (stereo not given) | – | -25.1
COc1ccc(CCNC(=O)CC2(CC3=NS(=O)(=O)c4ccccc4N3)CCCC2)cc1OC | – | -1.6
CC(/C=N/NC(=O)c1cc(-c2ccc3ccccc3c2)n[nH]1)=C\c1ccco1 | 14 µM (active) | –
CC[n+]1ccccc1/C=C/c1ccc(N(C)C)cc1 | 20.6 µM (active) | –
COCc1ccc(O)c2ncccc12 | – | 15.6
Nc1c(N(CCC2=CCCCC2)C(=O)c2ccc([N+](=O)[O-])o2)c(=O)[nH]c(=O)n1Cc1ccccc1 | 13 µM (active) | –
CN1C2CCC1/C(=C/c1cccn1C)C(=O)/C2=C\c1cccn1C | 8.2 µM (active) | –
O=C1NC(=Nc2ccccc2Cl)S/C1=C\c1cc([N+](=O)[O-])ccc1O | – | -33
COc1ccc(-c2csc(-c3ccc(O)cc3)n2)cc1 | 5.59 µM (active) | –
CN(C)c1ccc(/C=N/NC(=O)c2cc(-c3ccc4c(c3)OCO4)n[nH]2)cc1 | 12.5 µM (active) | –
CN(C)CCCNc1cc(N2CCN(C3CCCCC3)CC2)c2noc3c2c1C(=O)c1ccccc1-3 | 1.84 µM (active) | –
CCOC(=O)CSC1=C(C#N)C(c2ccc(C)s2)CC(=O)N1 (stereo not given) | 1.77 µM (active) | –
COc1ccc(N=Cc2c(O)c3ccccc3n2C(C)=O)cc1 | 14.6 µM (active) | –
Nc1nc(SCc2ccc(Cl)cc2Cl)nc2nc3c(cc12)CCCC3 | 23.1 µM (active) | –
CN1C(=O)C(O)(C2COC(C)(C)CC2=O)c2cc(Br)ccc21 (stereo not given) | – | -0.606
CC(=O)Nc1cccc(-c2ccnc3c2CC(C)(C(=O)NCc2ccccc2)O3)c1 (stereo not given) | 1.4 µM (active) | –
